Binding signal data for five sequences are collected here from article PMC11006913.

What all share (experiment): PBM; 200 nM protein, PBS
Common to all, as to details: dsDNA, one strand shown

In test [1] the target is HESX1 (Homo sapiens, UniProt Q9UBX0 95-180, R165K).
Test [2] concerns the target HOXC9 (Homo sapiens, UniProt P31274 178-260, K195R).
For test [3], the target named is HOXC10 (Homo sapiens, UniProt Q9NYD6 254-340).
For test [4], the target named is HESX1 (Homo sapiens, UniProt Q9UBX0 95-180).
Sequence of HESX1 (Homo sapiens, UniProt Q9UBX0 95-180) (Q9UBX0 95-180): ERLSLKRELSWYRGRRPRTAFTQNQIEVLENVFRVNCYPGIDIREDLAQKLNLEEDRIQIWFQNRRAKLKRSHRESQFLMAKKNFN
Test [5] has as its target HOXC9 (Homo sapiens, UniProt P31274 178-260).
For test [6], the target named is MSX2 (Homo sapiens, UniProt P35548 130-214, R199I).
Sequence of MSX2 (Homo sapiens, UniProt P35548 130-214, R199I) (P35548 130-214 R199I): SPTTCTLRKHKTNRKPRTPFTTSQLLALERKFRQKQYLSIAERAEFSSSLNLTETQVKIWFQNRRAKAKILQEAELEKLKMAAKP
The target of test [7] is HOXC9 (Homo sapiens, UniProt P31274 178-260, R193K).
Sequence of HOXC9 (Homo sapiens, UniProt P31274 178-260, R193K) (P31274 178-260 R193K): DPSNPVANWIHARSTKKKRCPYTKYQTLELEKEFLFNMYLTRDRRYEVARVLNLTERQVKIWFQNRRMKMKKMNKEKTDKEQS
The target of test [8] is HOXC10 (Homo sapiens, UniProt Q9NYD6 254-340, K271E).
Sequence of HOXC10 (Homo sapiens, UniProt Q9NYD6 254-340, K271E) (Q9NYD6 254-340 K271E): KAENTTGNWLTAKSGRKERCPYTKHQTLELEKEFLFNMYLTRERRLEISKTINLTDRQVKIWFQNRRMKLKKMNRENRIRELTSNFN
Test [9] has as its target MSX2 (Homo sapiens, UniProt P35548 130-214).
For test [10], the target named is HESX1 (Homo sapiens, UniProt Q9UBX0 95-180, R109Q).
Sequence of HESX1 (Homo sapiens, UniProt Q9UBX0 95-180, R109Q) (Q9UBX0 95-180 R109Q): as the sequence (Q9UBX0 95-180) above, with R15Q counted along it
Test [11] concerns the target VAX1 (Homo sapiens, UniProt Q5SQQ9 86-172).
Test [12] addresses HESX1 (Homo sapiens, UniProt Q9UBX0 95-180, P111T).
Test [13] has as its target HOXC9 (Homo sapiens, UniProt P31274 178-260, R222W).
Test [14] deals with MSX2 (Homo sapiens, UniProt P35548 130-214, F161Y).
Sequence of MSX2 (Homo sapiens, UniProt P35548 130-214, F161Y) (P35548 130-214 F161Y): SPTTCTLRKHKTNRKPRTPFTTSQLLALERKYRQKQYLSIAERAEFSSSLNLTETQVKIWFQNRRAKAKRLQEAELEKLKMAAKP
In test [15] the target is HESX1 (Homo sapiens, UniProt Q9UBX0 95-180, F115L).
Sequence of HESX1 (Homo sapiens, UniProt Q9UBX0 95-180, F115L) (Q9UBX0 95-180 F115L): as the sequence (Q9UBX0 95-180) above, with F21L counted along it
Test [16] deals with VAX1 (Homo sapiens, UniProt Q5SQQ9 86-172, T142I).
Sequence of VAX1 (Homo sapiens, UniProt Q5SQQ9 86-172, T142I) (Q5SQQ9 86-172 T142I): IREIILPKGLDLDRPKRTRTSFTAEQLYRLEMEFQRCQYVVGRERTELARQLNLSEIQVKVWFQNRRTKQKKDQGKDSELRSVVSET
For test [17], the target named is VAX1 (Homo sapiens, UniProt Q5SQQ9 86-172, K157R).
Sequence of VAX1 (Homo sapiens, UniProt Q5SQQ9 86-172, K157R) (Q5SQQ9 86-172 K157R): as the sequence (Q5SQQ9 86-172 T142I) above, with I57T, K72R counted along it
The next test addresses HOXB9 (Homo sapiens, UniProt P17482 171-250, T197M).
Test [18] addresses HOXA7 (Homo sapiens, UniProt P31268 116-202).
The target in test [19] is ALX4 (Homo sapiens, UniProt Q9H161 200-286).
Sequence of ALX4 (Homo sapiens, UniProt Q9H161 200-286) (Q9H161 200-286): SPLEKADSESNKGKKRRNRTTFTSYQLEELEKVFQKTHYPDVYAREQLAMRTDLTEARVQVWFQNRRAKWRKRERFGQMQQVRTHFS
Test [20] addresses PRRX1 (Homo sapiens, UniProt P54821 80-166, F113S).
The target in test [21] is HOXB6 (Homo sapiens, UniProt P17509 132-218, K202E).
Sequence of HOXB6 (Homo sapiens, UniProt P17509 132-218, K202E) (P17509 132-218 K202E): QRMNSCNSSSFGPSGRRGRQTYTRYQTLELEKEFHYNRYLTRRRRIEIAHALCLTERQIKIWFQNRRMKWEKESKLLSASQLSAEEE
Test [22] addresses ALX4 (Homo sapiens, UniProt Q9H161 200-286, Q225E).
Test [23] has as its target HOXA4 (Homo sapiens, UniProt Q00056 201-287, R217L).
The target of test [24] is ALX1 (Homo sapiens, UniProt Q15699 118-204, L144V).
Sequence of ALX1 (Homo sapiens, UniProt Q15699 118-204, L144V) (Q15699 118-204 L144V): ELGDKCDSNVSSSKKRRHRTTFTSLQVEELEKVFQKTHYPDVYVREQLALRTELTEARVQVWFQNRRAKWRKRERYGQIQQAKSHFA
Test [25] deals with ALX3 (Homo sapiens, UniProt O95076 139-225, N203Q).
Sequence of ALX3 (Homo sapiens, UniProt O95076 139-225, N203Q) (O95076 139-225 N203Q): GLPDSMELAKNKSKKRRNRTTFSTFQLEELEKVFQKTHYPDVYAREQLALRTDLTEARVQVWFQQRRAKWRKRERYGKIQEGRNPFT
Test [26] concerns the target ALX1 (Homo sapiens, UniProt Q15699 118-204, L144R).
The target in test [27] is ALX3 (Homo sapiens, UniProt O95076 139-225).
Sequence of ALX3 (Homo sapiens, UniProt O95076 139-225) (O95076 139-225): as the sequence (O95076 139-225 N203Q) above, with Q65N counted along it
The target in test [28] is T1, PAX4 (Homo sapiens, UniProt O43316 9-242, F177Y).
T1 sequence: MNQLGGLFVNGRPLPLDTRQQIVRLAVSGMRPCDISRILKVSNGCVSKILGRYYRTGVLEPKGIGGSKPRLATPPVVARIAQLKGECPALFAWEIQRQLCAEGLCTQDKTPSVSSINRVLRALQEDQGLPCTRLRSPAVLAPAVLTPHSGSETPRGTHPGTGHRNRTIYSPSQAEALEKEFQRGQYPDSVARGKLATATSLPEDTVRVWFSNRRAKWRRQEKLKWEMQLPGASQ

Test [29] deals with PROP1 (Homo sapiens, UniProt O75360 56-141).
Sequence of PROP1 (Homo sapiens, UniProt O75360 56-141) (O75360 56-141): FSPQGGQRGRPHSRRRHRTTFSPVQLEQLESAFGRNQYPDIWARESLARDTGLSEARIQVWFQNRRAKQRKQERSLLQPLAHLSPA
Test [30] deals with PROP1 (Homo sapiens, UniProt O75360 56-141, R99H).
Sequence of PROP1 (Homo sapiens, UniProt O75360 56-141, R99H) (O75360 56-141 R99H): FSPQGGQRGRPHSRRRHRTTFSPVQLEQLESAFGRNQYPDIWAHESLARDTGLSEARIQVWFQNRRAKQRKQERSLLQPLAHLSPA
Test [31] concerns the target ALX3 (Homo sapiens, UniProt O95076 139-225, L168Q).
Test [32] addresses ALX3 (Homo sapiens, UniProt O95076 139-225, L168V).
For test [33], the target named is PROP1 (Homo sapiens, UniProt O75360 56-141, F88S).
Sequence of PROP1 (Homo sapiens, UniProt O75360 56-141, F88S) (O75360 56-141 F88S): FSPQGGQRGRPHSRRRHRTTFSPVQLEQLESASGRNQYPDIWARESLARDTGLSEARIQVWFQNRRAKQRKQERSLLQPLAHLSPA
Test [34] has as its target T2, PAX4 (Homo sapiens, UniProt O43316 9-242, R227W).
T2 sequence: T1 sequence with Y169F, R219W

For test [35], the target named is HOXA7 (Homo sapiens, UniProt P31268 116-202, W177C).
Sequence of HOXA7 (Homo sapiens, UniProt P31268 116-202, W177C) (P31268 116-202 W177C): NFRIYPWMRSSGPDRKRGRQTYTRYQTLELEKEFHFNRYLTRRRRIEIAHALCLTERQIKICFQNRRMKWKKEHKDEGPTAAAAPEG
Test [36] addresses ALX1 (Homo sapiens, UniProt Q15699 118-204).
Test [37] deals with HOXA4 (Homo sapiens, UniProt Q00056 201-287, W262F).
Sequence of HOXA4 (Homo sapiens, UniProt Q00056 201-287, W262F) (Q00056 201-287 W262F): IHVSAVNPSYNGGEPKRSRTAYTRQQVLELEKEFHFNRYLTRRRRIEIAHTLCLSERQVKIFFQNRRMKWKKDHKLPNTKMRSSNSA
The target in test [38] is ALX3 (Homo sapiens, UniProt O95076 139-225, N203S).
Sequence of ALX3 (Homo sapiens, UniProt O95076 139-225, N203S) (O95076 139-225 N203S): as the sequence (O95076 139-225 N203Q) above, with Q65S counted along it
Test [39] concerns the target PRRX1 (Homo sapiens, UniProt P54821 80-166).
Test [40] concerns the target HOXB6 (Homo sapiens, UniProt P17509 132-218).
Test [41] has as its target CRX (Homo sapiens, UniProt O43186 26-111).
The target of test [42] is CRX (Homo sapiens, UniProt O43186 26-111, E42D).
Sequence of CRX (Homo sapiens, UniProt O43186 26-111, E42D) (O43186 26-111 E42D): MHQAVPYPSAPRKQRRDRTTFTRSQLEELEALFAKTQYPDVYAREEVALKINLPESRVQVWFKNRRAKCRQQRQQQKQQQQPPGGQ
The target in test [43] is CRX (Homo sapiens, UniProt O43186 26-111, R41L).
Sequence of CRX (Homo sapiens, UniProt O43186 26-111, R41L) (O43186 26-111 R41L): as the sequence (O43186 26-111 E42D) above, with R16L, D17E counted along it

Substitutions are numbered along the chain they refer to.

Sequence of HESX1 (Homo sapiens, UniProt Q9UBX0 95-180, R165K) (Q9UBX0 95-180 R165K): as the sequence (Q9UBX0 95-180) above, with R71K counted along it
Sequence of HESX1 (Homo sapiens, UniProt Q9UBX0 95-180, P111T) (Q9UBX0 95-180 P111T): as the sequence (Q9UBX0 95-180) above, with P17T counted along it
Sequence of MSX2 (Homo sapiens, UniProt P35548 130-214) (P35548 130-214): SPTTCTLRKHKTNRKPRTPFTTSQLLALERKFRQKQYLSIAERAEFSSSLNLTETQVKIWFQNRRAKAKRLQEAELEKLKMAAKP
Sequence of HOXA7 (Homo sapiens, UniProt P31268 116-202) (P31268 116-202): as the sequence (P31268 116-202 W177C) above, with C62W counted along it
Sequence of CRX (Homo sapiens, UniProt O43186 26-111) (O43186 26-111): as the sequence (O43186 26-111 E42D) above, with D17E counted along it
Sequence of HOXC9 (Homo sapiens, UniProt P31274 178-260, R222W) (P31274 178-260 R222W): as the sequence (P31274 178-260 R193K) above, with K16R, R45W counted along it
Sequence of PRRX1 (Homo sapiens, UniProt P54821 80-166, F113S) (P54821 80-166 F113S): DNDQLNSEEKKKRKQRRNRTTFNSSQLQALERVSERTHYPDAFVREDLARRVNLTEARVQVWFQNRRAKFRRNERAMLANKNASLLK
Sequence of HOXB6 (Homo sapiens, UniProt P17509 132-218) (P17509 132-218): as the sequence (P17509 132-218 K202E) above, with E71K counted along it
Sequence of PRRX1 (Homo sapiens, UniProt P54821 80-166) (P54821 80-166): as the sequence (P54821 80-166 F113S) above, with S34F counted along it
Sequence of ALX1 (Homo sapiens, UniProt Q15699 118-204) (Q15699 118-204): as the sequence (Q15699 118-204 L144V) above, with V27L counted along it
Sequence of ALX3 (Homo sapiens, UniProt O95076 139-225, L168Q) (O95076 139-225 L168Q): as the sequence (O95076 139-225 N203Q) above, with L30Q, Q65N counted along it
Sequence of ALX3 (Homo sapiens, UniProt O95076 139-225, L168V) (O95076 139-225 L168V): as the sequence (O95076 139-225 N203Q) above, with L30V, Q65N counted along it
Sequence of ALX4 (Homo sapiens, UniProt Q9H161 200-286, Q225E) (Q9H161 200-286 Q225E): as the sequence (Q9H161 200-286) above, with Q26E counted along it
Sequence of HOXA4 (Homo sapiens, UniProt Q00056 201-287, R217L) (Q00056 201-287 R217L): as the sequence (Q00056 201-287 W262F) above, with R17L, F62W counted along it
Sequence of HOXC9 (Homo sapiens, UniProt P31274 178-260, K195R) (P31274 178-260 K195R): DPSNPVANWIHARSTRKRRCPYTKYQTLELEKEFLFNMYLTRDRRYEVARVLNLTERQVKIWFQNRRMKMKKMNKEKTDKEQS
Sequence of HOXC9 (Homo sapiens, UniProt P31274 178-260) (P31274 178-260): as the sequence (P31274 178-260 R193K) above, with K16R counted along it
Sequence of HOXC10 (Homo sapiens, UniProt Q9NYD6 254-340) (Q9NYD6 254-340): as the sequence (Q9NYD6 254-340 K271E) above, with E18K counted along it
Sequence of ALX1 (Homo sapiens, UniProt Q15699 118-204, L144R) (Q15699 118-204 L144R): as the sequence (Q15699 118-204 L144V) above, with V27R counted along it
Sequence of VAX1 (Homo sapiens, UniProt Q5SQQ9 86-172) (Q5SQQ9 86-172): as the sequence (Q5SQQ9 86-172 T142I) above, with I57T counted along it
Sequence of HOXB9 (P17482 171-250 T197M): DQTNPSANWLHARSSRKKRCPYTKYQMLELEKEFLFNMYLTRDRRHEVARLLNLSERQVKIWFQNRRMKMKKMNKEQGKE

As for CCAGCGCA, the binding signal with HESX1 [1] was 6.46 upbm affinity estimate (log intensity, higher = more binding, comparable within an allelic series); with HOXC9 [2], 9.45 upbm affinity estimate (log intensity, higher = more binding, comparable within an allelic series); in the test with HOXC10 [3], 10 upbm affinity estimate (log intensity, higher = more binding, comparable within an allelic series); with HESX1 [4], 6.4 upbm affinity estimate (log intensity, higher = more binding, comparable within an allelic series); in the test with HOXC9 [5], 9.65 upbm affinity estimate (log intensity, higher = more binding, comparable within an allelic series); with MSX2 [6], 9.46 upbm affinity estimate (log intensity, higher = more binding, comparable within an allelic series). In addition, the binding signal in the test with HOXC9 [7] was 9.5 upbm affinity estimate (log intensity, higher = more binding, comparable within an allelic series); with HOXC10 [8], 10 upbm affinity estimate (log intensity, higher = more binding, comparable within an allelic series); with MSX2 [9], 9.44 upbm affinity estimate (log intensity, higher = more binding, comparable within an allelic series); in the test with HESX1 [10] it was 6.49 upbm affinity estimate (log intensity, higher = more binding, comparable within an allelic series); with VAX1 [11], 7.28 upbm affinity estimate (log intensity, higher = more binding, comparable within an allelic series); with HESX1 [12] it was 6.38 upbm affinity estimate (log intensity, higher = more binding, comparable within an allelic series). In addition, the binding signal is 9.6 upbm affinity estimate (log intensity, higher = more binding, comparable within an allelic series) in the test with HOXC9 [13]; 9.44 upbm affinity estimate (log intensity, higher = more binding, comparable within an allelic series) with MSX2 [14]; 6.38 upbm affinity estimate (log intensity, higher = more binding, comparable within an allelic series) with HESX1 [15]; 7.16 upbm affinity estimate (log intensity, higher = more binding, comparable within an allelic series) with VAX1 [16]; 7.39 upbm affinity estimate (log intensity, higher = more binding, comparable within an allelic series) with VAX1 [17].

With AATTATTA, the binding signal with HESX1 [1] was 11.5 upbm affinity estimate (log intensity, higher = more binding, comparable within an allelic series); with HOXB9 it was 10.1 upbm affinity estimate (log intensity, higher = more binding, comparable within an allelic series); with HOXA7 [18] it was 11.3 upbm affinity estimate (log intensity, higher = more binding, comparable within an allelic series); with ALX4 [19] it was 13.5 upbm affinity estimate (log intensity, higher = more binding, comparable within an allelic series); in the test with PRRX1 [20], 11.3 upbm affinity estimate (log intensity, higher = more binding, comparable within an allelic series); in the test with HOXB6 [21] it was 10.1 upbm affinity estimate (log intensity, higher = more binding, comparable within an allelic series). Besides, the binding signal in the test with ALX4 [22] was 12.8 upbm affinity estimate (log intensity, higher = more binding, comparable within an allelic series); with HESX1 [4], 11.7 upbm affinity estimate (log intensity, higher = more binding, comparable within an allelic series); with HOXA4 [23], 12 upbm affinity estimate (log intensity, higher = more binding, comparable within an allelic series); in the test with MSX2 [6], 12.3 upbm affinity estimate (log intensity, higher = more binding, comparable within an allelic series); with ALX1 [24], 11.4 upbm affinity estimate (log intensity, higher = more binding, comparable within an allelic series); with ALX3 [25] it was 8.58 upbm affinity estimate (log intensity, higher = more binding, comparable within an allelic series). The binding signal with ALX1 [26] is 11.2 upbm affinity estimate (log intensity, higher = more binding, comparable within an allelic series); with MSX2 [9], 13.4 upbm affinity estimate (log intensity, higher = more binding, comparable within an allelic series); in the test with ALX3 [27], 12.3 upbm affinity estimate (log intensity, higher = more binding, comparable within an allelic series); in the test with PAX4 [28] it was 10.9 upbm affinity estimate (log intensity, higher = more binding, comparable within an allelic series); in the test with PROP1 [29], 11 upbm affinity estimate (log intensity, higher = more binding, comparable within an allelic series); with HESX1 [10], 8.87 upbm affinity estimate (log intensity, higher = more binding, comparable within an allelic series). For the same sequence, the binding signal with PROP1 [30] is 10.8 upbm affinity estimate (log intensity, higher = more binding, comparable within an allelic series); with ALX3 [31] it was 10.4 upbm affinity estimate (log intensity, higher = more binding, comparable within an allelic series); with HESX1 [12], 10.3 upbm affinity estimate (log intensity, higher = more binding, comparable within an allelic series); with HOXC9 [13], 11.1 upbm affinity estimate (log intensity, higher = more binding, comparable within an allelic series); with ALX3 [32] it was 9.98 upbm affinity estimate (log intensity, higher = more binding, comparable within an allelic series); in the test with PROP1 [33], 7.79 upbm affinity estimate (log intensity, higher = more binding, comparable within an allelic series). Also, the binding signal was 13.1 upbm affinity estimate (log intensity, higher = more binding, comparable within an allelic series) in the test with MSX2 [14]; 8 upbm affinity estimate (log intensity, higher = more binding, comparable within an allelic series) with HESX1 [15]; 12.3 upbm affinity estimate (log intensity, higher = more binding, comparable within an allelic series) in the test with VAX1 [16]; 11 upbm affinity estimate (log intensity, higher = more binding, comparable within an allelic series) with PAX4 [34]; 8.91 upbm affinity estimate (log intensity, higher = more binding, comparable within an allelic series) with HOXA7 [35]; 12 upbm affinity estimate (log intensity, higher = more binding, comparable within an allelic series) in the test with ALX1 [36]. Besides, the binding signal is 11.5 upbm affinity estimate (log intensity, higher = more binding, comparable within an allelic series) with HOXA4 [37]; 8.68 upbm affinity estimate (log intensity, higher = more binding, comparable within an allelic series) with ALX3 [38]; 13.4 upbm affinity estimate (log intensity, higher = more binding, comparable within an allelic series) with PRRX1 [39]; 11.8 upbm affinity estimate (log intensity, higher = more binding, comparable within an allelic series) in the test with HOXB6 [40].

For the sequence GCCGTCGC, the binding signal was 6.39 upbm affinity estimate (log intensity, higher = more binding, comparable within an allelic series) with HESX1 [1]; 8.32 upbm affinity estimate (log intensity, higher = more binding, comparable within an allelic series) in the test with CRX [41]; 9.29 upbm affinity estimate (log intensity, higher = more binding, comparable within an allelic series) in the test with PRRX1 [20]; 6.51 upbm affinity estimate (log intensity, higher = more binding, comparable within an allelic series) with HESX1 [4]; 8.21 upbm affinity estimate (log intensity, higher = more binding, comparable within an allelic series) with CRX [42]; 6.58 upbm affinity estimate (log intensity, higher = more binding, comparable within an allelic series) with HESX1 [10]. For the same sequence, the binding signal was 6.45 upbm affinity estimate (log intensity, higher = more binding, comparable within an allelic series) in the test with HESX1 [12]; 6.53 upbm affinity estimate (log intensity, higher = more binding, comparable within an allelic series) with HESX1 [15]; 8.17 upbm affinity estimate (log intensity, higher = more binding, comparable within an allelic series) with CRX [43]; 9.58 upbm affinity estimate (log intensity, higher = more binding, comparable within an allelic series) with PRRX1 [39].

With GCAATTAC, the binding signal with HESX1 [1] was 11.4 upbm affinity estimate (log intensity, higher = more binding, comparable within an allelic series); with HOXA7 [18], 11.2 upbm affinity estimate (log intensity, higher = more binding, comparable within an allelic series); with HOXB6 [21], 9.75 upbm affinity estimate (log intensity, higher = more binding, comparable within an allelic series); with HESX1 [4], 11.5 upbm affinity estimate (log intensity, higher = more binding, comparable within an allelic series); with MSX2 [6] it was 12.5 upbm affinity estimate (log intensity, higher = more binding, comparable within an allelic series); with MSX2 [9], 13.7 upbm affinity estimate (log intensity, higher = more binding, comparable within an allelic series). In addition, the binding signal with HESX1 [10] is 8.2 upbm affinity estimate (log intensity, higher = more binding, comparable within an allelic series); with HESX1 [12] it was 9.93 upbm affinity estimate (log intensity, higher = more binding, comparable within an allelic series); in the test with MSX2 [14], 13.4 upbm affinity estimate (log intensity, higher = more binding, comparable within an allelic series); with HESX1 [15], 7.19 upbm affinity estimate (log intensity, higher = more binding, comparable within an allelic series); with HOXA7 [35], 8.74 upbm affinity estimate (log intensity, higher = more binding, comparable within an allelic series); in the test with HOXB6 [40] it was 11.7 upbm affinity estimate (log intensity, higher = more binding, comparable within an allelic series).

GCCGGTCC: the binding signal with HESX1 [1] is 6.49 upbm affinity estimate (log intensity, higher = more binding, comparable within an allelic series); with CRX [41] it was 8.03 upbm affinity estimate (log intensity, higher = more binding, comparable within an allelic series); with HESX1 [4] it was 6.35 upbm affinity estimate (log intensity, higher = more binding, comparable within an allelic series); with CRX [42] it was 8.04 upbm affinity estimate (log intensity, higher = more binding, comparable within an allelic series); with HESX1 [10], 6.44 upbm affinity estimate (log intensity, higher = more binding, comparable within an allelic series); with HESX1 [12] it was 6.43 upbm affinity estimate (log intensity, higher = more binding, comparable within an allelic series). The binding signal was 6.58 upbm affinity estimate (log intensity, higher = more binding, comparable within an allelic series) with HESX1 [15] and 8.24 upbm affinity estimate (log intensity, higher = more binding, comparable within an allelic series) in the test with CRX [43].
